CtBP-E1A inh – blocks the CtBP interaction with E1A | AlphaScreen GST-E1A/His-CtBP binding, 1536-well; hits give low values | 340,000 tested, 0.49% active | activity change, % (test concentration not listed); in the data active means activity change below about -65%; inconclusive means mostly about -30% to -63%
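Steps: dispense buffer (Tris pH 8.0, NaCl 300 mM, TCEP 1 mM, BSA, Tween 20); add 5X protein mix (GST-E1A, His-CtBP, 125 nM each); pin 23 nL compound; 2 h at 37 °C, dark; add 5X beads (50 ug/mL); 1 h; read.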
Gal4-VP16 FLuc – counter-screen for ROR gamma inhibitors: Gal4-VP16 reporter. 310,000 tested, 3.5% active. AID 2546. Drosophila S2 Gal4-VP16 UAS-luciferase, luminescence, 20 h. Potency, µM (highest dose often 53.6 µM), hits mostly inhibitors;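 further: Gal4-VP16 expression switched on by copper sulfate through the metallothionein promoter; nearly all actives have a fitted effect of over 50% in size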
RORg inh – ROR gamma (mouse) transcription inhibition. P51450. Drosophila S2 Gal4-RORgamma UAS-luciferase reporter, 20 h. Potency, µM (top dose mostly 53.6 µM), most hits filed as inhibitors. 310,000 tested, 5.4% active. AID 2551; further: nearly all actives have a fitted effect of over 60% in size
Target sequence (P51450 whole entry, looked up, the tested form may be a part): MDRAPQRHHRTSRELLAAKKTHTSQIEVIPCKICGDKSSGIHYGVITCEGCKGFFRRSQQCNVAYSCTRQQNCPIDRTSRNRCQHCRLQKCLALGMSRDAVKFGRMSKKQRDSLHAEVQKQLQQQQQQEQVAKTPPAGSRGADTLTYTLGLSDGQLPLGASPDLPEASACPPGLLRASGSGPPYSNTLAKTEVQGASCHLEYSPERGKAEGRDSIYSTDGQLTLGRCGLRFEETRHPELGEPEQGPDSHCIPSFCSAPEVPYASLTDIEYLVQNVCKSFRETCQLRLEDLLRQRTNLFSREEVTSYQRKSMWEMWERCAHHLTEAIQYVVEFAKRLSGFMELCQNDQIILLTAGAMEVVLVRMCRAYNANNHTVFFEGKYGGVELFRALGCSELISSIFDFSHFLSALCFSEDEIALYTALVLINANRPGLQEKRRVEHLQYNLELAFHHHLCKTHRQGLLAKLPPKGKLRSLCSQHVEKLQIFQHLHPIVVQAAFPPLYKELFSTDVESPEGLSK
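Read-out: Photinus luciferase luminescence; inhibitors lower reporter signal. Insect Schneider cells with Gal4-ROR gamma fusion under metallothionein promoter, UAS reporter; 700 uM final copper sulfate induction, 20 hr, ambient temperature.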
p53 reactivator – mutant p53 re-activation in reporter cells; H1299 p53-A138V BP100-luciferase reporter, luminescence, 24 h; 320,000 tested, 0.063% active; Potency, µM (titrated, usually from 92.2 µM), hits mostly activators; further: nearly all actives have a fitted effect of over 45% in size
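H1299 (p53-null), stable ts p53-A138V + BP100-Luc; 1000 cells/well, Opti-MEM/10% FBS; cpd 4 pt, 1:5; 24 h, 37 deg C, 5% CO2; detection reagent 10 min RT; luminescence.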
Six1-Eya2 inh – blocks human Six1 binding to Eya2. AlphaScreen GST-Six1/His-Eya2 binding, biochemical; hits give low values. activity change, % (concentration not given with the values). Q15475+O00167. 360,000 tested, 0.56% active. AID 651725; in the data active means activity change below about -65%; inconclusive means mostly about -30% to -63%
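GST-Six1 + His-Eya2 (5X stock: 250/500 nM); Tris pH 8.0, 300 mM NaCl, 0.05% BSA, 0.02% Tween 20; GSH donor/Ni acceptor beads; 1 h 37 °C dark; AlphaScreen readout.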
A number is an active result; – = inactive; ? = inconclusive; · = no result shown; [ ] = another dose, or the depositor's remark. Most compounds without a hit are left out; they make up all but 5.4% or so of the library. Unless noted, the call rests on the fitted dose curve; in most records, active means well fitted curve in the direction sought with a large enough effect; inconclusive means small, poorly fitted or top-dose-only effect, or another doubt; inactive means no such curve, though single readings can be large; an effect the other way counts as inactive or inconclusive.

SMILES	CtBP-E1A inh	Gal4-VP16 FLuc	RORg inh	p53 reactivator	Six1-Eya2 inh
Cc1ccccc1NC(=S)NNC(=O)c1csc2c1CCC(C)C2 (configuration not stated)	–	?	?	?	–
COc1ccc(C2CC(c3ccc(Cl)cc3Cl)n3nc(N)nc3N2)cc1 (configuration not stated)	–	–	–	–	–
COc1cc2[nH]c(=S)n(Cc3ccco3)c(=O)c2cc1OC	–	?	11.2µM	–	–
COc1cc(OC)cc(C2=Cc3ccccc3C(CC(=O)c3ccco3)N2c2ccc(-c3cncnc3)cc2)c1 (configuration not stated)	–	·	·	·	–
CCN(CC)S(=O)(=O)c1cccc(-c2n[nH]c(=S)n2/N=C/c2ccc(OC(F)F)cc2)c1	–	13µM	–	–	–
Cc1c(Cl)c([N+](=O)[O-])nn1CC(=O)N1CCN(Cc2ccccc2)CC1	–	–	–	–	–
OC(CNc1ncnc2sccc12)c1ccccc1 (configuration not stated)	–	6.3µM	?	?	–
CC(C)Oc1ccc(/C=C(/NC(=O)c2ccccc2)C(=O)NCCC(=O)O)cc1	–	–	11µM	–	–
O=C(NC(=S)Nc1ccc(N2CCOCC2)cc1)c1cccc(Cl)c1	–	11µM	2.5µM	–	?
C=CCN(CC=C)C(=S)Nc1cc(Cl)ccc1OC	–	–	?	–	–
Cc1ccc(-c2n[nH]c(=S)n2/N=C/C=C/c2ccccc2[N+](=O)[O-])cc1	–	–	4.5µM	–	–
Cc1ccc(/C=C2/CCc3c([nH]c4ccccc34)C2=O)cc1	–	?	?	?	–
CCOc1ccc(NC(=O)N(CCN2CCOCC2)Cc2ccc3c(c2)CCCN3CC)cc1	–	–	–	–	–
COC(=O)C1OC(=O)C2OC23[C@]2(C)C(OC(C)=O)CC4C(C)(C)C(=O)CC[C@]4(C)C2CC[C@@]13C (some centres not stated)	·	–	–	·	·
CN(C(=S)Nc1ccc(SC(F)F)cc1)C(c1ccccc1)c1ccccc1	·	?	?	–	–
S=C(NCCc1ccccc1)NN=C1CCCCCC1	–	–	–	–	–
O=C(NC(=S)NCc1ccccc1)c1cccs1	–	7.94µM	5.01µM	–	–
Cc1ccc(NC(=O)CCc2ccccc2)cc1C	–	·	·	·	–
Cc1ccc(/C=N/n2c(-c3ccccc3)n[nH]c2=S)cc1	–	2.8µM	?	·	–
COc1cc(C(=O)OC2CC[C@]3(C)C4CCC5[C@]6(O)CC(O)[C@]7(O)C(CN8CC(C)CCC8[C@]7(C)O)[C@]6(O)C[C@@]53O[C@]24O)cc(OC)c1OC (some centres not stated)	·	–	–	·	·
O=C(c1cc(S(=O)(=O)NCc2ccco2)ccc1Br)N1CCOCC1	–	·	·	–	–
O=C(N/N=C/c1ccc[nH]1)c1cccc(Br)c1	–	5.62µM	2.82µM	–	–
CCCCCC(=O)NC(=S)NNC(=O)CC	–	–	11µM	–	–
O=C1CC[C@@H]2C[C@@]3(C[C@@H]4CCN1[C@H]24)Nc1cc([N+](=O)[O-])ccc1NC3=NCc1ccccc1	–	·	·	·	–
COc1cccc(-c2nn(C)c3sc(C(=O)NCc4ccc(C)o4)cc23)c1	?	20µM	–	–	?
SMILES	CtBP-E1A inh	Gal4-VP16 FLuc	RORg inh	p53 reactivator	Six1-Eya2 inh
CC(=O)c1cc(C)oc1C	·	–	–	·	·
CCc1ccc(-c2ccc(SCC(=O)NC3CCCC3)nn2)cc1	–	·	·	·	–
COc1nc(Nc2ccccc2F)nc(OC)n1	–	–	–	·	–
Oc1ccc(Br)cc1/C=N/Nc1ncc(-c2ccccc2)cn1	–	–	11µM	–	–
Cc1ncc(CO)c(/C=N/NC(=S)Nc2ccc(Cl)c(Cl)c2)c1O	·	–	–	–	–
COC(=O)c1ccc(OCC(=O)c2ccc(O)cc2O)cc1	–	0.89µM	0.079µM	–	–
O=c1c(O)c(-c2ccccc2)oc2cc(O)ccc12	·	–	–	·	·
O=[N+]([O-])c1ccc(O)c(/C=N/Nc2nc3ccccc3[nH]2)c1	-97	5.6µM	6.3µM	25µM	-92
COc1cccc(C(=O)Oc2c(Br)cc(Br)cc2/C=N/NC(=O)c2cc(C)[nH]n2)c1	·	22.4µM	–	–	?
COc1ccccc1NC(=O)CCSc1nc(C)cs1	·	·	·	·	–
Cc1cc(=O)oc(C)c1C(=O)Nc1cccc(F)c1	–	–	–	–	–
CC(=O)Cn1nnc2sc3c(c2c1=O)CCC(C(C)(C)C)C3 (configuration not stated)	–	?	–	–	–
O=C(Cc1ccc(Cl)cc1)Nc1ccncc1	–	2.8µM	?	–	–
CC(C)CNC(=O)c1oc2ccccc2c1COc1ccccc1	–	–	–	–	–
Cc1ccnc(NC(=S)NC(=O)/C=C/c2ccc(Cl)cc2)c1	–	13µM	14µM	?	–
COc1ccccc1NC(=S)NN=C(C)c1ccccn1	-81	·	·	·	-72
Cc1ccc(C(=O)NC(=S)NNC(=O)COc2ccccc2C)cc1	–	?	3.98µM	–	–
CCOC(=O)[C@@H]1[C@H]2COc3ccccc3[C@@H]2N2C(=O)N(c3ccc(F)cc3)C(=O)[C@@]12C	–	–	12.6µM	–	–
CC1CC(C)(C)NC(=S)N1CCCC(=O)Nc1ccc(Cl)cc1 (configuration not stated)	–	?	4µM	–	–
Cc1cc(C)n(-c2cccc(CN(C)Cc3nc(-c4cnccn4)no3)c2)n1	–	–	–	–	–
NC(=O)C1CCN(C(=O)c2ccc3c(=O)n(Cc4ccco4)c(SCc4ccc([N+](=O)[O-])cc4)nc3c2)CC1	·	–	–	–	–
CC(C)(C)OC(=O)NCCCC[C@H](NC(=O)c1nc[nH]c1C(=O)NCc1ccccc1)C(=O)OC(C)(C)C	–	?	14.1µM	–	–
O=C(COC(=O)/C=C/c1ccc(OC(F)F)cc1)NC1CCCCCC1	–	·	·	–	–
S=C(NCc1ccccc1)NCc1ccc(Cl)cc1	–	?	?	–	–
Cc1cc(C)nc(N/N=C/C2=C(N3CCOCC3)C(=C\c3ccc(Cl)cc3)/CC2)n1	–	?	10µM	–	–
SMILES	CtBP-E1A inh	Gal4-VP16 FLuc	RORg inh	p53 reactivator	Six1-Eya2 inh
COc1ccc(C2=Cc3ccccc3C(CC(=O)C3CC3)N2c2ccc(C#CCCO)cc2)cc1 (configuration not stated)	–	·	·	·	–
COc1ccc(OC)c(NC(=S)NC(=O)c2ccc(Br)o2)c1	–	?	4µM	–	–
Cc1ccc(-c2cn3cccc(C)c3n2)cc1	–	–	11µM	–	–
COc1cccc(CN2CCN(Cc3cccc4c3OCO4)CC2CCO)c1 (configuration not stated)	–	7.94µM	7.08µM	–	–
COc1ccc(O)c(C(=O)CC(=O)c2ccccc2C)c1	–	0.71µM	–	?	–
O=S(=O)(Nc1nc(CN2CCOCC2)nc2sc3c(c12)CCCC3)c1cc(F)ccc1F	–	–	–	–	–
COCCCn1c(=S)[nH]c2sc3c(c2c1=O)CCCS3	–	2.8µM	1µM	–	–
CCOC(=O)c1c(C)[nH]c(C2=NNC(=NC3CC3)SC2)c1C	–	?	?	–	–
Fc1ccc(-n2c(-c3ccco3)n[nH]c2=S)cc1	–	?	?	–	–
Oc1ccc(Br)cc1/C=N/n1c(COc2ccccc2)n[nH]c1=S	–	?	10µM	–	–
Cc1ccc(NC(=S)NC(=O)c2ccc(F)cc2)cc1S(=O)(=O)Nc1ccccc1Cl	–	6.3µM	4.5µM	–	–
CCCCC(=O)NC(=S)NNS(=O)(=O)c1ccccc1	–	20µM	13µM	–	–
Cc1c(Cl)cccc1NC(=S)NC1CCN(C(C)C)CC1	–	–	–	–	–
C=CCNC(=S)N/N=C/c1cn(C)c2ccccc12	–	–	–	–	–
CCOc1ccc(NC(=S)NC(=O)c2ccco2)cc1	·	?	6.3µM	?	–
O=[N+]([O-])c1ccc(/C=N/n2c(-c3ccccc3)n[nH]c2=S)cc1	–	10µM	1.3µM	·	–
